Drawing on PubChem BioAssay AID504832 (National Center for Advancing Translational Sciences (NCATS), 2011), this text covers Potency and activity change, negative = inhibition for 94 compounds.

Out of some 310,000 compounds screened, about 18,000 (5.8%) were called active. Entries that show only a call come without a potency. Roughly 22% stayed inconclusive and do not appear here. This is one part of a sample in which actives are shown more often than they occur. Unmarked numbers belong to inactive results. Calls follow the shape of the dose curve; as a rule, active = well fitted inhibition curve with a large enough effect; inconclusive = small, poorly fitted or top-dose-only effect, or another doubt; inactive = no such curve, though single readings can be large or run the other way.
Potency is read from the fitted curve at half-maximal effect.

The nature of this assay: Primary qHTS for delayed death inhibitors of the malarial parasite plastid, 48 hour incubation. To be noted: P. falciparum luciferase growth in erythrocytes; series mostly up to 28.7 µM. The gist of the method: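 Luciferase-expressing P. falciparum in infected erythrocytes (2% hematocrit, 0.1% parasitemia final) in RPMI 1640/0.5% Albumax were exposed to compound for 48 hours at 37 C, 5% CO2; growth read as luminescence.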
Turning to `Cc1ccc(Nc2ncnc3c2cnn3C)c(C)c1`, the Potency entry was “inactive”.

Turning to `CC1CCc2sc3nc(N4CCN(CCO)CC4)n4ncnc4c3c2C1` (centres undefined), the Potency result is “inactive”.

For `N#Cc1c2c(c(N3CCN(CCO)CC3)n3c1nc1ccccc13)CCCC2`, the Potency was 0.828 µM (active).

Consider `CCCCn1c(CN2CCN(CCO)CC2)nc2ccccc21`, for which the Potency result was “inactive”.

As for `CCN(CC(=O)Nc1cc(Cl)ccc1C)C(=O)CN1C(=O)NC2(CCCC2)C1=O`, the Potency result was “inactive”.

Take `CCn1ccnc1CN(C)C(=O)c1cc(COc2ccc(-n3cncn3)cc2)on1`: the Potency entry was “inactive”.

Consider `Cc1cc(C)c(CN2CCN(C(=O)Cn3ccc(NC(=O)OCc4ccccc4)nc3=O)CC2)c(C)c1`, for which the Potency result was “inactive”.

`CC(C)(C)C(=O)NC1CC2CCCC(C1)N2C(=O)Nc1ccccc1F` (centres undefined): the Potency entry was “inactive”.

`Cc1ccccc1CSCCNC(=O)c1ccc(Cl)c(S(=O)(=O)N2CCOCC2)c1`: the Potency was 11.7 µM (active).

As to `CCN(CC)C(=O)COc1coc(CN2CCN(Cc3ccccc3)CC2)cc1=O`, the Potency entry was “inactive”.

Consider `COc1ccc(NC(=O)C(=O)NCC(c2ccco2)N2CCc3ccccc3C2)cc1` (centres undefined), for which the Potency is 13.1 µM (active).

Consider `CCCn1c(N)c(C(=O)CSc2nc3ccccc3c(=O)n2-c2ccc(OC)cc2)c(=O)[nH]c1=O`, for which the Potency entry was “inactive”.

`COc1ccc(NC(=O)c2nc(-n3nc(C)cc3C)ccc2Cl)cc1Cl`: the Potency result was “inactive”.

Turning to `Cc1ccc(C)c(N2CCN(C(=O)CCCCn3c(=O)[nH]c4ccccc4c3=O)CC2)c1`, the Potency result was “inactive”.

In the case of `Cc1ccccc1OCC(=O)Nc1ccc2c(c1)ncn2C`, the Potency result is “inactive”.

In the case of `Cc1ccc(C)c(-n2c(SCC(=O)O)nc3sc4c(c3c2=O)CCCC4)c1`, the Potency entry is “inactive”.

Consider `Cc1ccc(C)c(NS(=O)(=O)c2c(C)[nH]c(C)c2C(=O)N2CCCCC2)c1`, for which the Potency entry is “inactive”.

As for `COC(=O)C(NC(=O)c1ccc(OC)cc1)(Nc1ncc(S(=O)(=O)c2ccc([N+](=O)[O-])cc2)s1)C(F)(F)F` (centres undefined), the Potency was 8.28 µM (active).

Regarding `O=C(Cc1cccs1)Nc1cccc(-c2nc3ccccc3[nH]2)c1`, the Potency result was “inactive”.

Regarding `COc1ccc(-c2n[nH]c(C)c2-c2ccccc2OC)c(O)c1`, the Potency is 9.28 µM (active).

Turning to `Nc1nc(-c2ccccc2)cc(-c2ccccc2)n1`, the Potency result was “inactive”.

For the compound `O=C(CSc1nnc(-c2cccs2)n1Cc1ccccc1)N1CCc2ccccc2C1`, the Potency was 6.57 µM (active).

With `Cc1ccccc1NC(=O)c1cc(S(=O)(=O)Nc2cccc(C(=O)O)c2)ccc1Cl`, the Potency result is “inactive”.

In the case of `COc1ccccc1Oc1ccc(N2CC(C(=O)OCC(=O)c3ccc(F)cc3)CC2=O)cc1` (centres undefined), the Potency entry was “inactive”.

Take `O=C(NC1CCC(O)CC1)c1ccccc1OCc1ccc(F)cc1` (centres undefined): the Potency entry is “inactive”.

Regarding `CN1CCN(CCNC(=O)Nc2ccccc2[N+](=O)[O-])CC1`, the activity change, negative = inhibition is -5.7% [at 0.00184 µM].

Regarding `c1ccc(-n2nnnc2-c2cccnc2)cc1`, the Potency result is “inactive”.

For `CC1CCCN(CCCNC(=O)CN2C(=O)COc3ccc(S(=O)(=O)N4CCOCC4)cc32)C1` (centres undefined), the Potency entry is “inactive”.

Regarding `COc1ccc(-c2[nH]ncc2CN(C)Cc2c(C)n[nH]c2C)c(OC)c1`, the Potency result was “inactive”.

Regarding `O=C(NCCc1ccccc1)c1ccc2c(c1)N(Cc1ccccc1)CCS2`, the Potency entry was “inactive”.

`CC(C)OP(=O)(OC(C)C)C(Nc1ccccc1)c1cccc([N+](=O)[O-])c1` (centres undefined): the Potency entry is “inactive”.

For `CC(=O)c1nc2ccccc2n1Cc1ccccc1`, the activity change, negative = inhibition was 18.9% [at 0.00184 µM].

On to `CC(=O)c1ccc(NC(=O)Cn2c(=O)oc3ccccc32)cc1`, for which the Potency entry was “inactive”.

In the case of `Cc1cccc(NC(=S)NCCc2ccc(Cl)cc2)c1C`, the Potency was 2.94 µM (active).

With `O=C(NCCN1CCCC(O)C1)c1cc(COc2c(F)cccc2F)on1` (centres undefined), the Potency entry was “inactive”.

As for `COc1ccccc1/C=N\Nc1cc(C)nc(-n2nc(C)cc2C)n1`, the Potency was 1.65 µM (active).

Consider `COc1ccc(C(=O)Nc2cccnc2)cc1C(=O)Nc1cccnc1`, for which the Potency result is “inactive”.

On to `CCn1c(SCC(=O)NC2CC2)nnc1-c1ccccc1OC`, for which the Potency result is “inactive”.

`CCOC(=O)c1ccc(NC(=O)CSc2ncccn2)cc1`: the Potency result is “inactive”.

Regarding `Cc1ccc(-c2nn(-c3ccccc3)cc2C(=O)NC2CCC(O)CC2)cc1` (centres undefined), the Potency result is “inactive”.

Take `COc1cccc(CNC(=O)CCCC(=O)Nc2cccc([N+](=O)[O-])c2)c1`: the Potency result is “inactive”.

Consider `Cc1ccc2nc(SCC(=O)N3CCN(c4ccccc4)CC3)nc(=O)n2c1`, for which the Potency result was “inactive”.

Consider `O=S(=O)(Nc1ccc(-c2ccc(N3CCOCC3)nn2)cc1)c1cc(Cl)ccc1Cl`, for which the Potency result is “inactive”.

On to `CCc1ccc(-c2nn(-c3ccccc3)cc2CSC(=N)N)cc1`, for which the Potency was 4.15 µM (active).

`C[C@H](NC(=O)c1ccccc1Cl)C(=O)OCC(=O)N1CCN(c2ccccc2)CC1`: the Potency entry is “inactive”.

Turning to `CCOc1ccc2[nH]c3nc(SCC(=O)NC4CCCC4)nnc3c2c1`, the Potency result was “inactive”.

As for `COc1ccc(CCNC(=O)COC(=O)C2CC2C)cc1` (centres undefined), the Potency entry is “inactive”.

Turning to `C/C(=N\NC(=O)c1cccc([N+](=O)[O-])c1)c1cccnc1`, the Potency entry is “inactive”.

As for `COC(=O)c1ccccc1NC(=O)Cn1nc(C(F)(F)F)c2c1CCC2`, the Potency result is “inactive”.

As to `O=C(NCCSCc1ccccc1)c1ccc(Cl)c(S(=O)(=O)N2CCOCC2)c1`, the Potency is 10.4 µM (active).

For the compound `COc1ccc(C(C(=O)NC2CCCCC2)N(C(=O)CCl)c2ccccc2Cl)cc1` (centres undefined), the Potency entry was “inactive”.

Regarding `O=C(Cc1ccccc1)Nc1ccc(NC(=O)c2cccnc2)cc1`, the Potency result is “inactive”.

In the case of `Cc1cccc(C(=O)OC(C)CN2CCCC2)c1` (centres undefined), the Potency entry was “inactive”.

As for `CCOC(=O)c1cc(NC(=O)c2cccnc2)cc(C(=O)OCC)c1`, the Potency is 2.94 µM (active).

For the compound `Cc1onc(-c2ccccc2)c1C(=O)N1CCOCC1`, the Potency entry was “inactive”.

Consider `CCOC(=O)c1ccc(NC(=O)c2cccnc2)cc1`, for which the Potency result is “inactive”.

Turning to `COc1ccc(C(C(=O)NC2CCCCC2)N(C(=O)Cc2c[nH]c3ccccc23)c2ccccc2)cc1OC` (centres undefined), the Potency was 13.1 µM (active).

As for `COc1ccc(C(C(=O)NC2CCCCC2)N(C(=O)c2snc(C(N)=O)c2N)c2ccccc2OC)cc1` (centres undefined), the Potency was 14.7 µM (active).

As for `COc1cc(/C=C/C(=O)O)cc(S(=O)(=O)Nc2ccccc2C(=O)NCCc2ccccc2)c1OC`, the Potency result is “inactive”.

In the case of `COc1ccc(CN(C)C(=O)Cc2c[nH]c3ccccc23)c(OC)c1OC`, the activity change, negative = inhibition was 13.9% [at 0.00184 µM].

For `COc1ccc(OC)c(NC(=O)CCN2CCC(C)CC2)c1`, the Potency result is “inactive”.

Turning to `COc1cc(OC)cc(C(=O)NCC(=O)N2CCCCCCC2)c1`, the Potency result was “inactive”.

For `COc1ccc(CCNC(=S)N2CCN(S(=O)(=O)c3ccc(Cl)cc3)CC2)cc1`, the Potency entry was “inactive”.

Take `Cc1sc2nc(SCCO)n(-c3ccccc3)c(=O)c2c1C`: the Potency result is “inactive”.

For `CCCCc1nc2cc(C(=O)N3CCCCC3CCO)ccc2o1` (centres undefined), the Potency result was “inactive”.

`CCCc1nc2c(C)cc(-c3nc4ccccc4n3C)cc2n1Cc1ccc(-c2ccccc2C(=O)O)cc1`: the Potency is 3.79 µM (active).

For `Cc1ccc(C(CC(=O)O)Nc2nc(N3CCCCC3)nc(N3CCCCC3)n2)cc1` (centres undefined), the Potency entry was “inactive”.

On to `Cc1ccc(CN2CCN(Cc3cn(C)nc3-c3ccccc3)CC2CCO)o1` (centres undefined), for which the Potency result is “inactive”.

On to `CCOc1ccc(CC(=O)NCCS(=O)(=O)N2CCN(c3ccccc3)CC2)cc1`, for which the Potency result is “inactive”.

`CCCOc1ccccc1C(=O)NCCCC(=O)O`: the Potency result was “inactive”.

As for `CCC(=O)Nc1cccc(NC(=O)CSc2nnnn2C2CCCC2)c1`, the Potency entry is “inactive”.

For the compound `CCOC(=O)Cn1c(SC)nc2sc3c(c2c1=O)CC(C)(C)OC3`, the Potency entry was “inactive”.

`O=C(CSc1n[nH]c(=O)n1-c1ccccc1)Nc1ccccc1C(F)(F)F`: the Potency result is “inactive”.

Consider `CCC(=O)N1CCCc2ccccc21`, for which the Potency result is “inactive”.

In the case of `Cc1ccc(NC(=O)NC(=O)c2ccccc2)cc1F`, the Potency entry is “inactive”.

Regarding `COC(=O)c1c(C)[nH]c(C(=O)/C=C/c2ccc(Cl)cc2)c1C`, the Potency is 4.65 µM (active).

For `CCOc1ccc(-c2n[nH]c(C)c2-c2ccccn2)c(O)c1`, the Potency result was “inactive”.

On to `CCCCOCCCNC(=O)c1ccccc1OCC`, for which the Potency is 10.4 µM (active).

In the case of `CCOc1ccc(C(C)=O)cc1COC(=O)CN1C(=O)NC2(CCCC2)C1=O`, the Potency is 13.1 µM (active).

Consider `OCC1(Cc2ccccc2C(F)(F)F)CCN(Cc2cccc3cnccc23)CC1`, for which the Potency was 11.7 µM (active).

As to `COc1cccc2c(N/N=C/c3ccco3)cc(C)nc12`, the Potency entry was “inactive”.

Turning to `CCOC(=O)c1ccc(NC(=O)c2nc[nH]c2C(=O)NCc2ccccc2)cc1`, the Potency entry was “inactive”.

As for `O=C(OCc1ccc([N+](=O)[O-])cc1)C1CC(=O)N(Cc2ccccc2Cl)C1` (centres undefined), the Potency entry is “inactive”.

On to `O=C(NCc1ccc2c(c1)OCO2)C1CCCN(S(=O)(=O)c2cccs2)C1` (centres undefined), for which the Potency was 9.28 µM (active).

Consider `CN(CCc1ccccn1)C(=O)c1ccc(OC2CCN(CCc3ccccc3)CC2)cc1`, for which the Potency entry was “inactive”.

For `O=C1N/C(=C/c2cccs2)C(=O)N1Cc1ccc(F)cc1`, the Potency result is “inactive”.

Turning to `COc1cccc(CNC(=O)C2CC(=O)N(C3CCCCCCC3)C2)c1` (centres undefined), the Potency result is “inactive”.

As for `COc1ccc(/C(C)=N/NC(=O)c2ccc3nc[nH]c3c2)cc1`, the Potency result was “inactive”.

Consider `CC(C)(C)c1ccc(CN2C(=O)CN=C(c3ccccc3)c3ccccc32)cc1`, for which the Potency is 2.08 µM (active).

Take `COc1ccc(CCNC(=S)N2CCN(S(=O)(=O)c3ccc(F)cc3)CC2)cc1`: the Potency was 2.62 µM (active).

Regarding `O=C(COc1ccccc1Cl)N1CCCCCCC1`, the Potency entry was “inactive”.

`CSc1ccc(S(=O)(=O)NCC(=O)OCC(=O)NC2(C#N)CCCCC2)cc1[N+](=O)[O-]`: the Potency result is “inactive”.

For `Cc1cccc(OP(=O)(Nc2c(C)n(C)n(-c3ccccc3)c2=O)Oc2cccc(C)c2)c1`, the Potency result is “inactive”.

With `Cc1ccc(NC(=O)COc2ccc(/C=N\NC(=O)c3cccnc3)cc2)cc1C`, the Potency result was “inactive”.
